Source: PubChem BioAssay (National Center for Advancing Translational Sciences (NCATS))
SARS PLP yeast: qHTS of Yeast-based Assay for SARS-CoV PLP | S. cerevisiae expressing SARS-CoV PLpro, growth rescue | Potency, µM (doses to about 32.9 µM), inactives show at the top dose activity, positive = growth rescue, hits mostly activators | 0.19% of 330,000 active | AID 485353, 2010; also: potency is read from the fitted curve at half-maximal effect; 0% is about no effect; nearly all actives have a fitted effect of over 55% in size
NS1 function inh: qHTS Assay for Inhibitors of Influenza NS1 Protein Function | Potency, µM (titrated, usually from 46.1 µM), for inactives: top-dose activity, positive = more growth | 0.4% of 270,000 active | AID 2326, 2010; also: potency is read from the fitted curve at half-maximal effect; actives are rising curves; nearly all actives have a fitted effect of over 50% in size
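Recovery from NS1-induced slow growth read by OD600 in budding yeast switched to galactose assay medium (pH 6.0, -URA) at 1:100 dilution. Compound 23 nl per well; the matching strain lacking NS1 serves as control.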
CHX counter: Cycloheximide Counterscreen for Small Molecule Inhibitors of Shiga Toxin. max response, %. 12% of 300,000 active. AID 2314, 2010. cell reporter, cycloheximide protein synthesis inhibition counterscreen; in the data active = max response mostly above about 13%, no sharp cut-off; inactive = mostly below about 14%; also: read at 38.3 µM for the half of the compounds with a filed dose; 0% is about no effect
Shiga toxin inh: A qHTS for Small Molecule Inhibitors of Shiga Toxin. AID 2315, 2010. 9.2% of 290,000 active. Vero cells, Shiga toxin protein synthesis inhibition reporter. inhibition, % at 38.7 µM; in the data active = inhibition mostly above about 28%, no sharp cut-off; inactive = mostly below about 43%; also: 0% is about no effect
Numbers without * were called inactive. Only some compounds are listed: those with a hit (about 12% of all), similar ones and a draw of the others. Unless noted, calls follow the shape of the full dose curve.

What do the screens show for `O=C1NC(=Nc2ccccc2)c2c1cccc2[N+](=O)[O-]`?
SARS PLP yeast: 6%; NS1 function inh: 5%; CHX counter: 19*; Shiga toxin inh: 21

How did Cc1noc(NS(=O)(=O)c2ccc(NC(=O)c3ccc(OC(C)C)cc3)cc2)c1C do in these assays?
SARS PLP yeast: 1%; NS1 function inh: -5%; CHX counter: -3; Shiga toxin inh: 9

Results for O=[N+]([O-])c1ccc(CSc2nc3ccccc3[nH]2)cc1 ?
SARS PLP yeast: -17%; NS1 function inh: 5%; CHX counter: 35*; Shiga toxin inh: 38*

How did Cc1ccc(-c2cc3c(N=O)c4ccccc4c-3n[nH]2)cc1 do in these assays?
SARS PLP yeast: -3%; CHX counter: -1; Shiga toxin inh: 1

Results for O=C(NC(=O)c1ccc(Cl)cc1)OC1CCCCC1 ?
SARS PLP yeast: -1%; NS1 function inh: 1%; CHX counter: 48*; Shiga toxin inh: 63*

How did Oc1cc(Nc2ccc(N3CCCCC3)cc2)cc2cccnc12 do in these assays?
SARS PLP yeast: 2%

How did CN(C)C(=O)c1cc(C(=O)c2ccc(F)cc2Cl)c[nH]1 do in these assays?
SARS PLP yeast: 2%; NS1 function inh: 4%; CHX counter: 50*; Shiga toxin inh: 73*

Results for O=C(N/N=C/c1ccncc1)c1nn(Cc2ccccc2)c(=O)c2ccccc12 ?
SARS PLP yeast: -2%; CHX counter: 6; Shiga toxin inh: 12

What do the screens show for `C[C@H](CO)N1C[C@H](C)[C@@H](CN(C)Cc2ccc3c(c2)OCO3)Oc2ccc(NC(=O)Cn3cnnn3)cc2C1=O`?
SARS PLP yeast: 5%

What do the screens show for `CCCN1CCN(C(=O)CCCn2c(C)c3cnn(-c4ccccc4)c(=O)c3c2C)CC1`?
SARS PLP yeast: -8%; NS1 function inh: 2%; CHX counter: -7; Shiga toxin inh: -11

Results for O=C(CC1SC(=O)N(c2ccccc2)C1=O)Nc1ccc(Cl)cc1 (stereo unspecified) ?
SARS PLP yeast: -6%; NS1 function inh: 10%; CHX counter: 14*; Shiga toxin inh: 46

Results for CC1=C(C(=O)OC(C)C)C(c2ccc(C)o2)C(C(=O)OC(C)C)=C(C)N1 ?
SARS PLP yeast: -1%; NS1 function inh: 4%; CHX counter: 1; Shiga toxin inh: 6

What do the screens show for `COc1ccc(-c2cc(CCCC(=O)NCCc3ccccc3)no2)cc1`?
SARS PLP yeast: -2%; NS1 function inh: -4%; CHX counter: 64*; Shiga toxin inh: 67*

How did O=C1c2ccccc2C(=O)N1CCCCCCc1ccccc1 do in these assays?
SARS PLP yeast: 0%

Results for O=C(O)c1ccc(NC2=Nc3cccc4cccc2c34)cc1 ?
SARS PLP yeast: -2%; NS1 function inh: -6%; CHX counter: 23*; Shiga toxin inh: 69*

What do the screens show for `COc1ccccc1CNC(=O)CCS(=O)(=O)c1ccc(Cl)cc1`?
SARS PLP yeast: -5%

Results for CCN(C(=O)c1cc2c(C)nc3ccccc3c2o1)c1cc(Cl)ccc1OC ?
SARS PLP yeast: -8%; NS1 function inh: -6%; CHX counter: -2; Shiga toxin inh: -10

How did C=CCNC(=S)NNC(=O)c1csc(CC)c1 do in these assays?
SARS PLP yeast: 7%; NS1 function inh: 8%; CHX counter: 8; Shiga toxin inh: 19

What do the screens show for `Cc1ccc(/C=N/Nc2nc(C)cc(C)n2)cc1`?
SARS PLP yeast: 0%; NS1 function inh: -7%; CHX counter: 14*; Shiga toxin inh: 57*

How did CC(C)(CNC(=O)/C=C/c1ccc(F)cc1)CNC(=O)/C=C/c1ccc(F)cc1 do in these assays?
SARS PLP yeast: -3%; NS1 function inh: -2%; CHX counter: 15; Shiga toxin inh: 34

How did Cn1c(COc2ccccc2Br)nc2ccccc21 do in these assays?
SARS PLP yeast: -4%; NS1 function inh: -61%; CHX counter: 44*; Shiga toxin inh: 56*

What do the screens show for `Cc1nc(-c2cccc(Cl)c2)n[nH]1`?
SARS PLP yeast: -6%; NS1 function inh: 0%; CHX counter: 23*; Shiga toxin inh: 104*

What do the screens show for `CCN(CC(=O)NC1CCS(=O)(=O)C1)S(=O)(=O)c1cc([N+](=O)[O-])ccc1C` (stereo unspecified)?
SARS PLP yeast: -7%

How did O=C(Nc1nc2ccccc2s1)C1c2ccccc2Oc2ccccc21 do in these assays?
SARS PLP yeast: -83%; NS1 function inh: -2%; CHX counter: -3; Shiga toxin inh: -13

How did CCOc1ccccc1N1CCN(S(=O)(=O)c2ccc(Cl)s2)CC1 do in these assays?
SARS PLP yeast: -16%; NS1 function inh: -41%; CHX counter: 17*; Shiga toxin inh: 35*

Results for CCc1occc(=O)c1Oc1cc(NN2CCCCC2)c([N+](=O)[O-])cc1[N+](=O)[O-] ?
SARS PLP yeast: 5%; NS1 function inh: 21%; CHX counter: -2; Shiga toxin inh: -4

How did O=C(CSc1nc2ccccc2[nH]1)NCc1ccco1 do in these assays?
SARS PLP yeast: -3%; NS1 function inh: -14%; CHX counter: 29; Shiga toxin inh: 65

How did Cc1ccc(NC(=O)CCC(=O)NNC(=O)Nc2cccc(Cl)c2)c(C)c1 do in these assays?
SARS PLP yeast: -5%; NS1 function inh: 5%; CHX counter: 1; Shiga toxin inh: -7

How did CCCCCCCCCCOc1cc(OCCCCCCCCCC)cc(N(CC(=O)O)CC(=O)O)c1 do in these assays?
CHX counter: -6; Shiga toxin inh: 20

What do the screens show for `NC(=O)c1ccsc1NC(=O)CCc1ccccc1`?
SARS PLP yeast: 2%; NS1 function inh: -41%; CHX counter: 44*

Results for COc1ccc(/C=N\n2nnc3ccccc32)cc1 ?
SARS PLP yeast: -7%; NS1 function inh: -6%; CHX counter: 28*; Shiga toxin inh: -41

What do the screens show for `Cc1ccc(Cl)c(OCC(=O)OC(C)C(=O)NC2CC2)c1` (stereo unspecified)?
SARS PLP yeast: 3%

What do the screens show for `COc1ccc(C(=O)OCCCN(C)C)cc1OC`?
SARS PLP yeast: 0%; NS1 function inh: -3%; CHX counter: 45*; Shiga toxin inh: 18

Results for CC(=O)Nc1ccc(NC(=O)c2cccc(Oc3ccccc3)c2)cc1 ?
SARS PLP yeast: 23%; NS1 function inh: 2%; CHX counter: -2; Shiga toxin inh: -7

What do the screens show for `CC(C)(C)S(=O)(=O)Cc1nc(-c2ccc(Cl)c(Cl)c2)cs1`?
SARS PLP yeast: -1%; NS1 function inh: -5%; CHX counter: 30*; Shiga toxin inh: 65*

Results for CCSc1nc(N)nc(-c2cccs2)c1C#N ?
SARS PLP yeast: -33%; NS1 function inh: 9%; CHX counter: 31*; Shiga toxin inh: 68*

What do the screens show for `CCOC(=O)C1(Cc2ccccc2C)CCCN(C(=O)c2ccoc2)C1` (stereo unspecified)?
SARS PLP yeast: 0%; NS1 function inh: -5%; CHX counter: 44*; Shiga toxin inh: 71*
